Source: the supplement of paper PMC3414501
Counter-ions that a name gives are not always drawn.

Experiments:
[1] = test system: S. cerevisiae SK1 pCDA2-eGFP (USY613), sporulating; test: CDA2-GFP sporulation assay sensitivity score (z-score vs DMSO controls); higher = stronger inhibition of sporulation, active = hit call of the paper;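 further: active if sensitivity score above 5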
[2] = test system: S. cerevisiae AD1-9 (efflux-pump deficient), vegetative growth in YPD; test: growth sensitivity score (doubling time z-score vs DMSO controls); higher = slower growth, strongly negative scores also mark growth inhibition (complete suppression), active = hit call of the paper
Procedure, shortened: (§1)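 Rich medium in microtiter plates was seeded with Saccharomyces cerevisiae strains BY4741 and AD1-9 at an OD600 of 0.065, and compounds were added as a 1:100 dilution of DMSO stock. A Tecan GENios reader recorded optical density every 15 min for 24 hours, with eight solvent-only wells in each experiment. Average doubling time was the time to reach a set generation point divided by generation number. The growth sensitivity score was the compound mean minus the solvent-only mean, divided by the solvent-only standard deviation.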

[3] = test system: S. cerevisiae BY4741 (wild-type), vegetative growth in YPD; test: as above
Procedure, shortened: as §1

Row | Structure (SMILES) | CDA2-GFP sporulation assay sensitivity score [1] | growth sensitivity score [2] | growth sensitivity score [3]
1 | C[C@H](CCC(=O)O)[C@H]1CC[C@H]2[C@@H]3C(=O)C[C@@H]4CC(=O)CC[C@]4(C)[C@H]3CC(=O)[C@]12C [Dehydrocholic acid] (stock concentration (mM, diluted 1:100): 10) | 0.09 (inactive) | -1.13 (inactive) | -0.69 (inactive)
2 | CCc1ccc(CCOc2ccc(CC3SC(=O)NC3=O)cc2)nc1 (stereo unspecified) [Pioglitazone hydrochloride] (stock concentration (mM, diluted 1:100): 9.1) | 2.87 (inactive) | -1.03 (inactive) | -0.08 (inactive)
3 | O=c1[nH]cnc2c1ncn2[C@H]1CC[C@@H](CO)O1 [Didanosine] (stock concentration (mM, diluted 1:100): 10.1) | -0.63 (inactive) | -1.72 (inactive) | -1.9 (inactive)
4 | CN(CCOc1ccc(CC2SC(=O)NC2=O)cc1)c1ccccn1 (stereo unspecified) [Rosiglitazone maleate] (stock concentration (mM, diluted 1:100): 7.6) | 1.38 (inactive) | 2.19 (active) | 1.82 (inactive)
5 | Clc1ccccc1C(c1ccccc1)(c1ccccc1)n1ccnc1 [Clotrimazole] (stock concentration (mM, diluted 1:100): 10) | 3.7 (inactive) | 2.49 (active) | 62.8 (active)
6 | COCC1=C(C(=O)OC(C)OC(=O)OC(C)C)N2C(=O)[C@@H](NC(=O)/C(=N\OC)c3csc(N)n3)[C@H]2SC1 (stereo partly specified) [Cefpodoxime proxetil] (stock concentration (mM, diluted 1:100): 7.7) | -0.83 (inactive) | -0.15 (inactive) | -1.13 (inactive)
7 | Nc1nc2ccc(OC(F)(F)F)cc2s1 [Riluzole] (stock concentration (mM, diluted 1:100): 9.9) | 16.9 (active) | 15.4 (active) | 5.49 (active)
8 | O=C(O[C@@H]1Cc2c(O)cc(O)cc2O[C@@H]1c1cc(O)c(O)c(O)c1)c1cc(O)c(O)c(O)c1 [Epigallocatechin gallate] (stock concentration (mM, diluted 1:100): 10) | -1.44 (inactive) | -3.35 | 0.97 (inactive)
9 | Cc1sc(N)c(C(=O)c2cccc(C(F)(F)F)c2)c1C (stock concentration (mM, diluted 1:100): 10) | 11.1 (active) | 143 (active) | 9.52 (active)
10 | CN1CCC(=C2c3ccccc3C=Cc3ccccc32)CC1 [Cyproheptadine hydrochloride] (stock concentration (mM, diluted 1:100): 10) | 14 (active) | 9.58 (active) | 3.38 (active)
11 | C=CC1=C(C(=O)O)N2C(=O)[C@@H](NC(=O)/C(=N\OCC(=O)O)c3csc(N)n3)[C@H]2SC1 [Cefixime trihydrate] (stock concentration (mM, diluted 1:100): 10) | 2.05 (inactive) | -1.39 (inactive) | -0.62 (inactive)
12 | Cc1ncc([N+](=O)[O-])n1CC(O)CCl (stereo unspecified) [Ornidazole] (stock concentration (mM, diluted 1:100): 10) | -0.66 (inactive) | -0.62 (inactive) | -2.78
13 | C=C1/C(=C\C=C2/CCC[C@]3(C)[C@@H]([C@H](C)CCCC(C)(C)O)CC[C@@H]23)C[C@@H](O)C[C@@H]1O [Calcitriol] (stock concentration (mM, diluted 1:100): 10) | 3.05 (inactive) | 21.1 (active) | -0.32 (inactive)
14 | CC(COc1ccccc1Cc1ccccc1)N1CCCCC1 (stereo unspecified) [Benproperine phosphate] (stock concentration (mM, diluted 1:100): 10) | 0.55 (inactive) | 3.29 (active) | 6.41 (active)
15 | CCC(=O)NS(=O)(=O)c1ccc(-c2c(-c3ccccc3)noc2C)cc1 [Parecoxib] (stock concentration (mM, diluted 1:100): 9.8) | 5.02 (inactive) | 0.73 (inactive) | -0.35 (inactive)
16 | CC=CC(=O)N(CC)c1ccccc1C [Crotamiton] (stock concentration (mM, diluted 1:100): 10.3) | 2.32 (inactive) | 0.99 (inactive) | -0.07 (inactive)
17 | OCCOCCN1CCN(C2=Nc3ccccc3Sc3ccccc32)CC1 [Quetiapine hemifumarate] (stock concentration (mM, diluted 1:100): 7.7) | 9.6 (active) | 0.31 (inactive) | 1.12 (inactive)
